# Source: PubChem (National Center for Advancing Translational Sciences (NCATS))
# Most compounds without a hit are left out; they make up all but 7.4% or so of the library.
# Rab9 promoter act = activators of Rab9 promoter. 2.8% of 320,000 active. Potency, µM (titrated, usually from 9.22 µM), hits mostly activators. Huh7 Rab9 promoter-luciferase reporter, luminescence, 24 h; also: nearly all actives have a fitted effect of over 60% in size
#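 Steps: seed 1500 Huh7 Rab9-luc cells per well, rest 2 h at 37 °C; add compound in DMSO; incubate 24 h; add luciferase reagent, 10 min ambient; read luminescence.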
# ELG1 genotox = genotoxicity induction in ELG1-luciferase HEK293T cells; HEK293T ELG1-luciferase reporter, luminescence, 16 h; AID 504466; Potency, µM (doses to about 46 µM), usual class: activators; 1.3% of 330,000 active; also: nearly all actives have a fitted effect of over 60% in size
#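 HEK293T cells expressing luciferase-tagged ELG1 were treated with compound or DMSO for 16 hr at 37°C. Luciferase activity was then read after 30 min with ONE-Glo at room temperature; rising signal flags genetic stress.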
# SMN2 splice enh = increases expression of the SMN2 splice variant | 2.8% of 210,000 active | HEK293 SMN2-luciferase splicing reporter, luminescence, 30-36 h | Potency, µM (top dose mostly 46.1 µM), most hits filed as activators; also: nearly all actives have a fitted effect of over 55% in size
#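 HEK293 cells carry an SMN2 minigene-luciferase reporter in which exon 7 inclusion puts luciferase in frame. Cells were seeded at 2000 cells/well, attached for 10-12 hours, then exposed to compounds for 30-36 hours at 37C before ONE-Glo luminescence.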
# FLuc counter = counter-screen for miR-21 project: firefly luciferase inhibitors or activators; P08659; purified FLuc, Km substrates, luminescence inhibition; Potency, µM (top dose mostly 57.5 µM), actives largely listed as inhibitors; 6.9% of 360,000 active; also: nearly all actives have a fitted effect of over 55% in size
# Target sequence (P08659 whole entry, looked up): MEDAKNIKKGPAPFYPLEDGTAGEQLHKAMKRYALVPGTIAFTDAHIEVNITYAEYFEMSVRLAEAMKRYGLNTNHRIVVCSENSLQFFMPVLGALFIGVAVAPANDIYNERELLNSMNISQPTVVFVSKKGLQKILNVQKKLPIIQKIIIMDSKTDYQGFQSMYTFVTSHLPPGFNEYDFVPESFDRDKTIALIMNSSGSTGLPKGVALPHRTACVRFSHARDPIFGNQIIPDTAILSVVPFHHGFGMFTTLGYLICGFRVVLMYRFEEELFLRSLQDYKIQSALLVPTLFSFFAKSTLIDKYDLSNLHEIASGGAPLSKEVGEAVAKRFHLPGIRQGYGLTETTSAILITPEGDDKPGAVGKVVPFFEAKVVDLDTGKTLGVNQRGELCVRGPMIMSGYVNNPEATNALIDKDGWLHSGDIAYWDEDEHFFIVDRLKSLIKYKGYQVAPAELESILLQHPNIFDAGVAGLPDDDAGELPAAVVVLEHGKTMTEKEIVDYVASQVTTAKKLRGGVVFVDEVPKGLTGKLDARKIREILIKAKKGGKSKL
#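 Biochemical qHTS of compounds, final roughly 60 µM downward over six points, against 10 nM purified firefly luciferase using Km concentrations of substrates (10 uM D-luciferin, 10 uM ATP) in Tris acetate pH 7.5 buffer; luminescence output.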
# NPC1 prom act = NPC1 promoter activation; Huh7 NPC1 promoter luciferase reporter, 24 h; 2.4% of 320,000 active; Potency, µM (series often up to 9.22 µM), hits mostly activators; also: nearly all actives have a fitted effect of over 60% in size
#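 Readout is luciferase luminescence, reflecting NPC1 promoter activation in stably transfected Huh7 cells after 24 h compound exposure at 37 °C in reduced-serum medium with 10% FBS.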
# Numbers stand for hits; i = inactive; ? = inconclusive; nt = no result given; [ ] = dose if it differs, or a comment. Calls follow the shape of the dose curve; as a rule, active = well fitted curve in the direction sought with a large enough effect; inconclusive = small, poorly fitted or top-dose-only effect, or another doubt; inactive = no such curve, though single readings can be large; an effect the other way counts as inactive or inconclusive.
SMILES,Rab9 promoter act,ELG1 genotox,SMN2 splice enh,FLuc counter,NPC1 prom act
CCc1ccc(NC(=O)CC(NCc2cccnc2)C(=O)O)cc1 (stereo unspecified),nt,nt,i,i,nt
COc1ccc(C(=O)/C=C/c2ccc(OC)c(COc3ccccc3F)c2)cc1,i,i,i,?,i
O=C(Nc1cccc(S(=O)(=O)NC2=NCCC2)c1)c1ccccc1OC(F)F,i,i,nt,i,i
Cc1ccc(OC(C)C(=O)Nc2ccc(S(=O)(=O)N3CCOCC3)cc2)cc1 (stereo unspecified),i,i,nt,i,i
COc1ccc(OCc2cc(C(=O)N(C)C(C)c3ccon3)no2)c(Cl)c1 (stereo unspecified),2.51µM,?,nt,13.5µM,?
COc1ccc(/C=C/C(=O)c2cc3c(cc2N)OCO3)cc1,?,?,?,2.13µM,?
COc1ccccc1CN1CC[C@@]2(CCCN(S(=O)(=O)c3ccccc3)C2)C1,nt,nt,i,nt,nt
Nc1nonc1-n1nnc(C(=O)N/N=C/c2ccc3c(c2)OCO3)c1-c1ccccc1,i,i,nt,?,i
Cc1cccc(-c2nc3scc(CCNS(=O)(=O)c4ccc(Oc5ccccc5)cc4)n3n2)c1,nt,nt,nt,i,nt
O=C(N/N=C/c1cc(Br)cs1)c1c[nH]c2ccccc12,i,i,nt,17µM,?
CCCn1c(CCc2ccccc2)n[nH]c1=S,i,i,nt,i,i
O=c1[nH]c(-c2ccco2)nc2sc3c(c12)CCCC3,1.6µM,9.2µM,1µM,3µM,2µM
Cc1cc(Cl)ccc1OCC(=O)NC1CCCC1,i,?,i,?,i
N#Cc1c(NC(=O)CCCC(=O)O)sc2c1CCCCC2,?,?,1.3µM,2.1µM,?
CN(c1ccc(C(=O)NCCSC(C)(C)C)cc1)S(C)(=O)=O,?,10.3µM,11.2µM,19µM,?
Cc1cc(/C=N/NC(=O)c2ccsc2)c(C)n1-c1cnccn1,?,?,i,19µM,i
Nc1ccccc1SCC(=O)Nc1ccc2c(c1)OCCO2,3.2µM,?,nt,19µM,2.2µM
CCC(C)(C)C1CCc2[nH]nc(C(=O)NC(C)C)c2C1 (stereo unspecified),i,i,nt,i,i
CCc1cc2c(=O)[nH]c(-c3ccccn3)nc2s1,?,?,10µM,6µM,4.5µM
COc1ccc(OCC(=O)Nc2nc3ccccc3[nH]2)cc1,?,21µM,i,4.8µM,?
COc1ccc(OC)c(C(=O)COC(=O)c2c(OC)cccc2OC)c1,i,i,i,i,i
CCCNC(=O)c1cccc(COc2ccccc2OC)c1,3.55µM,?,14.1µM,5.36µM,1.41µM
COc1ccc(C(=O)c2ccccc2O)c(O)c1,i,i,i,i,i
Cc1ccc(C(=O)N2CCN(c3ccccn3)CC2)cc1Cl,i,i,nt,i,i
Cc1occc1C(=O)N/N=C/c1ccc2c(c1)OCO2,0.35µM,?,nt,3.8µM,0.5µM
SMILES,Rab9 promoter act,ELG1 genotox,SMN2 splice enh,FLuc counter,NPC1 prom act
COc1cccc(-c2cc(C(=O)Nc3cccc(O)c3)no2)c1,?,?,i,0.43µM,?
O=C(N/N=C/C(Br)=C\c1ccccc1)c1n[nH]c2c1CCC2,i,2.31µM,12.6µM,2.39µM,?
O=S(=O)(c1cccc(-c2cn3cccnc3n2)c1)N1CCCCCC1,i,i,i,i,i
COc1ccc(/C=N/NC(=O)c2ccc3c(c2)NC(=O)C(C)(C)O3)cc1OC,i,i,nt,?,i
Cc1cc(C)nc(NS(=O)(=O)c2ccc(NC(=O)COc3ccc(C(C)(C)C)cc3)cc2)n1,nt,nt,i,11µM,nt
CCOC(=O)[C@H]1[C@H]2COc3ccccc3[C@@H]2N2C(=O)[C@@H](CO)NC(=O)[C@@]12C,i,i,nt,i,i
COc1ccc(-c2nnc(SCC(=O)NCCc3ccc(OC)c(OC)c3)nc2-c2ccc(OC)cc2)cc1,nt,nt,i,i,nt
COc1ccc(C(=O)/C=C/c2ccccc2)c(O)c1,?,i,i,6.01µM,?
Cc1nn(C(C)C(=O)NC2CCCCC2)c(=O)c2nn(-c3ccccc3)c(C)c12 (stereo unspecified),i,i,nt,i,i
Cc1ccc(NC(=O)C(Cc2ccccc2)NS(=O)(=O)c2ccc3c(c2)c(=O)n(C)c(=O)n3C)c(C)c1 (stereo unspecified),nt,nt,i,i,nt
COc1ccc(S(=O)(=O)Nc2ccccc2N2CCOCC2)cc1[N+](=O)[O-],i,i,nt,i,i
COC(=O)c1ccc(/C=C/C(=O)c2ccc(OC)cc2)cc1,i,i,i,10.7µM,?
Nc1nnc(/C=C/c2ccccc2Cl)s1,3.55µM,?,nt,6.75µM,?
COc1cc([N+](=O)[O-])ccc1NC(=O)N1CCN(c2cc(-c3noc(C)n3)ccc2C)CC1,nt,nt,nt,i,nt
CN(C)/N=C/c1c(O)ccc2ccccc12,i,i,i,?,i
Cn1c(CCCOc2ccc(Cl)cc2Cl)nnc1SCC(=O)Nc1ccc(F)c(Cl)c1,i,i,i,i,i
COc1cc(C(=O)N/N=C/c2cccc(Oc3ccccc3)c2)ccc1O,i,i,nt,17µM,i
O=C(N/N=C/c1ccsc1)c1ccc2c(c1)OCO2,2.82µM,?,nt,3.38µM,3.55µM
CCCCCC(=O)Nc1nc2ccccc2[nH]1,?,?,14µM,13µM,?
O=C(Cn1cc(SCc2ccccc2F)c2ccccc21)N1CCCC1,nt,nt,nt,17µM,nt
COc1cccc(N2CCN(C(=O)c3ccc4c(=O)n(CCc5ccccc5)c(=O)[nH]c4c3)CC2)c1,nt,nt,i,i,nt
O=C(Nc1ccc(N2CCOCC2)c(Cl)c1)c1ccco1,3.5µM,2.6µM,13µM,9.5µM,1.4µM
CCOc1ccc(/C=C2\CCC(C3CCCC3)C2=O)cc1 (stereo unspecified),4µM,?,nt,0.54µM,3.5µM
COc1ccc(C2(C)NC(=O)N(CC(=O)Nc3ccc4ccccc4c3)C2=O)cc1OC (stereo unspecified),i,i,nt,i,i
Clc1cnc(N/N=C/c2ccncc2)c(Cl)c1,i,?,nt,?,i
SMILES,Rab9 promoter act,ELG1 genotox,SMN2 splice enh,FLuc counter,NPC1 prom act
Nc1nc2cc3ccccc3cc2[nH]c1=O,i,i,nt,i,i
CCOC(=O)Nc1nc(C)c(C(=O)c2ccc(Cl)cc2)s1,i,i,i,i,i
COc1ccccc1NC(=O)CCn1nc(-c2ccccc2OC)c2c(C)cc(C)nc21,nt,nt,i,i,nt
COCc1cc(=O)n2[nH]c(-c3ccc(C)cc3)cc2n1,i,15µM,i,12µM,i
CC(C)N1C(=O)N(c2cccc(Cl)c2)C(C)(O)CC1(C)C (stereo unspecified),i,i,nt,i,i
O=C(Nc1c(-c2ccccc2)nc2ccccn12)c1cccs1,i,i,i,i,i
O/N=C(/CCc1ccccc1)c1ccc2c(c1)OCCO2,2.8µM,21µM,16µM,13µM,4µM
Cc1ccc(/C=C2\SC(=S)N(CC3CCCO3)C2=O)o1 (stereo unspecified),?,i,nt,21.3µM,i
CN(C(=O)c1cc(-c2ccccc2O)on1)c1ccccc1,nt,nt,i,?,nt
Cc1c(CC(=O)NCCC(=O)O)c(=O)oc2cc3occ(-c4ccccc4)c3cc12,i,i,nt,15.1µM,i
Cc1csc(NC(=O)c2cc3c(s2)CCCCC3)n1,0.5µM,0.21µM,1µM,0.13µM,0.35µM
COc1ccc(NC(=O)CSc2n[nH]c(=O)n2C2CC2)cc1OC,i,i,nt,nt,i
Cn1cccc1C(=O)NC(=O)COC(=O)CC12CC3CC(CC(C3)C1)C2,i,i,i,16.9µM,i
CC(=O)c1cccc(OCC(=O)c2cc(C)n(-c3cc(C)on3)c2C)c1,i,i,i,?,i
COc1cccc2oc3cc(C#Cc4ccccn4)ccc3c(=O)c12,3.2µM,i,nt,4.8µM,2.5µM
